From PubChem BioAssay (NCATS)
Values joined by “and” are separate entries in the source; they are usually repeats but may differ in a detail not shown here. Equal entries are not always repeated. Results filed as inconclusive are left out. Values without a mark were called inactive. Active and inactive are the calls of the source. Calls come from the whole dose curve; as a rule, active = well fitted curve in the direction sought with a large enough effect; inconclusive = small, poorly fitted or top-dose-only effect, or another doubt; inactive = no such curve, though single readings can be large; an effect the other way counts as inactive or inconclusive.

Tests used:
[1] = target: Cellular tumor antigen p53 (Homo sapiens) (UniProt P04637); assay: Primary qHTS for small molecule compounds that upregulate eGFP-tagged delta133p53alpha (in N-terminal) cells. (AID 2060322); details: NCI-H358 eGFP-delta133p53alpha fluorescence, 24 h; activation: hits give high values; note: nearly all actives have a fitted effect of over 75% in size; note: potency is the fitted concentration of half-maximal effect;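 for activation: series mostly up to about 56 µM; 0% = DMSO vehicle and 100% = reference activator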
In short: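 NCI-H358 cells pre-induced 24 h with 10 ng/ml doxycycline to express N-terminal eGFP-delta133p53alpha, then dosed 24 h at 37C without doxycycline; fixed, Hoechst-stained, GFP intensity by laser scanning cytometry, normalized to DMSO (0%) and 57.5 uM 5-azacytidine (100%).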

[2] = target: Aldehyde dehydrogenase, mitochondrial (Homo sapiens) (UniProt P05091); assay: qHTS for Inhibitors of the Aldehyde Dehydrogenase Family (ALDH2) Primary screen (AID 2061308);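 note: plate controls were vehicle for no effect and reference inhibitor for full effect; nearly all actives have a fitted effect of over 55% in size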
[3] = target: Retinaldehyde dehydrogenase 3 (Homo sapiens) (UniProt P47895); assay: qHTS for Inhibitors of the Aldehyde Dehydrogenase Family (ALDH1A3) Primary screen (AID 2061315);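 note: plate controls were DMSO vehicle for no effect and reference inhibitor for full effect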
[4] = BET inhibitor-based combinations targeting novel dependencies in MECOM-rearranged (r) AML: MV-4-11 cell line (AID 2202233); note: nearly all actives have a fitted effect of over 45% in size; note: potency is the fitted concentration of half-maximal effect
In short: (§1)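 Using pin-tool transfer, drugs were added in 11 doses to cells (500/well), incubated 48 hr, and assessed with CellTiter-Glo. Z-AUC is a mean-centring transformation applied separately to each screened line.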

[5] = BET inhibitor-based combinations targeting novel dependencies in MECOM-rearranged (r) AML: OCI-AML3 cell line (AID 2202232); details: Potency: OCI-AML3 viability; note: nearly all actives have a fitted effect of over 35% in size; note: potency is the fitted concentration of half-maximal effect
In short: (§2)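 Viability of cells (500 per well) is scored by luminescent CellTiter-Glo at 48 hr post-dosing. Eleven-point titrations are normalized to DMSO and empty controls and reduced to AUC values.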

[6] = BET inhibitor-based combinations targeting novel dependencies in MECOM-rearranged (r) AML: HNT-34 cell line (AID 2202234); note: nearly all actives have a fitted effect of over 35% in size; note: potency is the fitted concentration of half-maximal effect
In short: as §1

[7] = BET inhibitor-based combinations targeting novel dependencies in MECOM-rearranged (r) AML: UCSD-AML1 cell line (AID 2202235); note: nearly all actives have a fitted effect of over 40% in size; note: potency is the fitted concentration of half-maximal effect
In short: as §1

[8] = BET inhibitor-based combinations targeting novel dependencies in MECOM-rearranged (r) AML: AML-191 cell line (AID 2202236; note: nearly all actives have a fitted effect of over 35% in size; note: potency is the fitted concentration of half-maximal effect)
In short: as §2

[9] = BET inhibitor-based combinations targeting novel dependencies in MECOM-rearranged (r) AML: AML-194 cell line (AID 2202237; note: nearly all actives have a fitted effect of over 40% in size; note: potency is the fitted concentration of half-maximal effect)
In short: as §2

Sequence of Cellular tumor antigen p53 (Homo sapiens) (P04637 whole entry, looked up): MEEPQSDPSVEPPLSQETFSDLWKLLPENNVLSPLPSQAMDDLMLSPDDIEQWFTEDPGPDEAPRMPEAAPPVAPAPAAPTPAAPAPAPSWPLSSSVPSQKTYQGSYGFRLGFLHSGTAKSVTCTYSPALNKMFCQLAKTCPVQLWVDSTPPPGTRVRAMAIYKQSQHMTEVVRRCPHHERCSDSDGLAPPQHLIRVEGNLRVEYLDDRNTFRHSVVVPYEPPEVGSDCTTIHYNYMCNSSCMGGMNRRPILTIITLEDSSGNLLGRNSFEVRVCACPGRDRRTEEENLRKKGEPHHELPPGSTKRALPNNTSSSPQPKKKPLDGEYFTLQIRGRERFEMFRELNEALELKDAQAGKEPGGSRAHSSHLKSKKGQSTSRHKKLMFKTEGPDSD

| SMILES | activation [1] | Potency [2] | Potency [3] | Potency [4] | Potency [5] | Potency [6] | Potency [7] | Potency [8] | Potency [9] | Potency [1] |
| --- | --- | --- | --- | --- | --- | --- | --- | --- | --- | --- |
| CN1CCN(C(=O)c2ccc3cc(CCNc4ncnc5ccc(C#N)cc45)ccc3c2)CC1 | -12.3% | inactive | inactive | 7.42 µM (active) |  |  |  |  |  |  |
| O=C(NC[C@H](O)CN1CCc2ccccc2C1)c1ccnc(NC2CCC2)c1 | 4.33% | inactive | inactive |  | 0.0042 µM (active) | inactive | inactive | inactive |  |  |
| O=C(O)c1ccc(O)c2ncc(N3CCOCC3)cc12 | 22.8% | inactive | inactive |  | inactive |  | inactive |  |  |  |
| Nc1ccc(/C=C/C(=O)NCc2cc3cc(-c4ccc(C(=O)N5CCC(F)(F)CC5)cc4)cc(-c4ccc(F)cc4)c3o2)cn1 | -7% | inactive | inactive | 2.35 µM (active) | 0.525 µM (active) | 0.742 µM (active) | 1.18 µM (active) |  | 18.6 µM (active) |  |
| CN1CCN(c2ccc(OC(F)(F)F)c(Nc3ncc4c(n3)-c3c(c(C(N)=O)nn3CCO)CC4)c2)CC1 | 85.7% | inactive | inactive |  | 0.059 µM (active) |  | 0.118 µM (active) | 0.132 µM (active) | 0.332 µM (active) |  |
| Nc1nc(OCc2cc(Br)cs2)c2[nH]cnc2n1 | -5% | inactive | inactive |  | 9.34 µM (active) |  | inactive |  | inactive |  |
| CC(C)(C)Sc1c(CC(C)(C)C(=O)O)n(Cc2ccc(Cl)cc2)c2ccc(OCc3ccc4ccccc4n3)cc12 | 0% | inactive | inactive | 26.3 µM (active) |  | 26.3 µM (active) |  |  |  |  |
| CCCCc1ccc(NS(=O)(=O)c2ccc(C)c(C(=O)N3CCN(c4cccc(C)c4C)CC3)c2)cc1 | -4.4% | inactive | inactive |  | inactive | inactive | inactive | inactive |  |  |
| O=c1[nH]c([C@@H]2CCCN2)nc2c1oc1ccc(Cl)cc12 | -1% | inactive | inactive | 13.2 µM (active) |  |  |  |  |  |  |
| CCn1c(C(=O)N(C2CC2)C2CC2)cc2c3c(ncn3C)c(Nc3cc(C)n(C)n3)nc21 | -29.5% | inactive | inactive | 2.63 µM (active) |  | 16.6 µM (active) |  |  |  |  |
| NC(=O)c1c(OCc2c(F)cc(Br)cc2F)nsc1NC(=O)NCCCCN1CCCC1 | 9.77% | inactive | inactive | 20.9 µM (active) | 20.9 µM (active) | 23.5 µM (active) |  | 26.3 µM (active) | 26.3 µM (active) |  |
| Cc1cccc(Nc2nc(N[C@@H]3CCCC[C@H]3N)ncc2C(N)=O)c1 | 14.8% | inactive | inactive |  | 16.6 µM (active) | 18.6 µM (active) |  | 18.6 µM (active) | 16.6 µM (active) |  |
| Cc1nc(N)ncc1-c1nc(N2CCOCC2)c2sc(C(C)(C)O)cc2n1 | 9.3% | inactive | inactive | 4.17 µM (active) | 0.105 µM (active) |  | 1.32 µM (active) |  |  |  |
| CN(NC(=O)CC(=O)NN(C)C(=S)c1ccccc1)C(=S)c1ccccc1 |  | inactive | inactive |  | 0.0525 µM (active) | 0.0148 µM (active) | 0.059 µM (active) | 0.0372 µM (active) | 0.0417 µM (active) | 0.861 µM (active) |
| CNC(=O)c1cccc2cc(Oc3ccnc4cc(OCC5(N)CC5)c(OC)cc34)ccc12 | 12.5% | inactive | inactive |  | 23.5 µM (active) | 16.6 µM (active) | 18.6 µM (active) | 20.9 µM (active) | 23.5 µM (active) |  |
| COc1nccc(-c2c(-c3ccc(F)cc3)ncn2C2CCNCC2)n1 | 2.68% | inactive | inactive |  | inactive |  | 16.6 µM (active) | 20.9 µM (active) |  |  |
| Cc1cc(SCc2sc(-c3ccc(C(F)(F)F)cc3)nc2C)ccc1OCC(=O)O | -4.33% | inactive | inactive | inactive |  | inactive | inactive | inactive | inactive |  |
| COc1nccc(-c2c(-c3ccc(F)cc3)ncn2C2CCC(O)CC2)n1 (stereo not given) | 22% and -24.1% | inactive | inactive |  | 18.6 µM (active) |  |  | 18.6 µM (active) | inactive |  |
| Cc1ccc(-c2ccc3c(ccc4sc5c(c43)NC[C@@H](C)NC5=O)n2)cn1 | 8.04% | inactive | inactive | 20.9 µM (active) | 18.6 µM (active) | 26.3 µM (active) |  | 26.3 µM (active) | 26.3 µM (active) |  |
| C[C@@H](c1ccc2nccn2c1)n1nnc2ncc(-c3cnn(C)c3)nc21 | 2.86% | inactive | inactive |  | 13.2 µM (active) |  | inactive | 20.9 µM (active) | inactive |  |
